In assay [1] the target is Cellular tumor antigen p53 (Homo sapiens) (UniProt P04637). As to the kind of experiment: Primary qHTS for small molecule compounds that upregulate eGFP-tagged delta133p53alpha (in N-terminal) cells. (AID 2060322). Also: nearly all actives have a fitted effect of over 75% in size. Also: potency is read from the fitted curve at half-maximal effect.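 As to activation: cells pre-induced with doxycycline then dosed without doxycycline; series mostly up to about 56 µM; 0% = DMSO vehicle and 100% = reference activator.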 As to conditions: NCI-H358 eGFP-delta133p53alpha fluorescence, 24 h; activation: active compounds read high. The essentials: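 NCI-H358 cells pre-induced 24 h with 10 ng/ml doxycycline for eGFP-delta133p53alpha, plated dox-free and exposed 24 h at 37C to titrated compounds. Fixed, Hoechst-stained; gated GFP peak intensity by laser scanning cytometry, normalized to DMSO (0%) and 57.5 uM 5-azacytidine (100%).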
Chain of Cellular tumor antigen p53 (Homo sapiens) (P04637 whole entry, looked up): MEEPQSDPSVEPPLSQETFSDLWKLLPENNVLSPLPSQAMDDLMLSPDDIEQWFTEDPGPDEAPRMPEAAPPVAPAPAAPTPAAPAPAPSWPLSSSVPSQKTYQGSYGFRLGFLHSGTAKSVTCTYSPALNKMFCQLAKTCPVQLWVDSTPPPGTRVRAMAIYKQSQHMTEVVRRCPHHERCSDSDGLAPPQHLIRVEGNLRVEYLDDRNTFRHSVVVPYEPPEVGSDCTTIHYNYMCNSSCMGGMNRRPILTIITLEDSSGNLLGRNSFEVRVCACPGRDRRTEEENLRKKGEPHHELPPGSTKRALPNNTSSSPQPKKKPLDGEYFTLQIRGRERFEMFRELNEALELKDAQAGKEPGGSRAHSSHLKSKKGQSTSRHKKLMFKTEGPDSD
In general terms: Quantitative high-throughput screening tests each substance at several concentrations.

Assay [2] has as its target Aldehyde dehydrogenase, mitochondrial (Homo sapiens) (UniProt P05091). Briefly: qHTS for Inhibitors of the Aldehyde Dehydrogenase Family (ALDH2) Primary screen (AID 2061308).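 Also: plate controls were vehicle for no effect and reference inhibitor for full effect; nearly all actives have a fitted effect of over 55% in size.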
The target of assay [3] is Retinaldehyde dehydrogenase 3 (Homo sapiens) (UniProt P47895). As to the kind of experiment: qHTS for Inhibitors of the Aldehyde Dehydrogenase Family (ALDH1A3) Validation screen (AID 2061312). Also: % is scaled to controls: 0 for no effect and ±100 for the full control effect; nearly all actives have a fitted effect of over 45% in size.
For assay [4] the target is unchanged. Briefly: qHTS for Inhibitors of the Aldehyde Dehydrogenase Family (ALDH1A3) Primary screen (AID 2061315).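 Also: plate controls were DMSO vehicle for no effect and reference inhibitor for full effect.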
Assay [5] can be described thus: BET inhibitor-based combinations targeting novel dependencies in MECOM-rearranged (r) AML: SET-2 cell line (AID 2202231). Also: nearly all actives have a fitted effect of over 35% in size. Also: potency is read from the fitted curve at half-maximal effect.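 As to viability: plate controls were DMSO treated cells for no effect and wells without cells for full effect.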 To be noted: SET-2 AML cells viability, CellTiter-Glo luminescence, 48 h; viability: active compounds read low, concentration not given here. The method, boiled down:
(§1)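 Each compound was tested at eleven concentrations on cells seeded at 500/well. After two days' incubation, ATP-based luminescence reported viability; responses relative to DMSO and blank wells yielded AUC and cell-line-centred Z-AUC.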
(ATP-based viability assays read luminescence as a measure of living cells.)

A short description of assay [6]: BET inhibitor-based combinations targeting novel dependencies in MECOM-rearranged (r) AML: OCI-AML3 cell line (AID 2202232). Also: nearly all actives have a fitted effect of over 35% in size. Also: potency is read from the fitted curve at half-maximal effect. To be noted: Potency: OCI-AML3 viability. The method, boiled down:
as §1

The nature of assay [7]: BET inhibitor-based combinations targeting novel dependencies in MECOM-rearranged (r) AML: MV-4-11 cell line (AID 2202233). Also: nearly all actives have a fitted effect of over 45% in size. Also: potency is read from the fitted curve at half-maximal effect. The method, boiled down:
(§2)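 First, 500 cells per well were seeded; next, drugs were pinned as 11-point doses; then plates sat 48 hr in the incubator; finally CellTiter-Glo was added and luminescence read, with AUC and Z-AUC computed.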

Assay [8] can be described thus: BET inhibitor-based combinations targeting novel dependencies in MECOM-rearranged (r) AML: HNT-34 cell line (AID 2202234). Also: nearly all actives have a fitted effect of over 35% in size. Also: potency is read from the fitted curve at half-maximal effect. The essentials:
as §2

A short description of assay [9]: BET inhibitor-based combinations targeting novel dependencies in MECOM-rearranged (r) AML: UCSD-AML1 cell line (AID 2202235). Also: nearly all actives have a fitted effect of over 40% in size. Also: potency is read from the fitted curve at half-maximal effect. The method, boiled down: as §2
Assay [10] is described as follows: BET inhibitor-based combinations targeting novel dependencies in MECOM-rearranged (r) AML: AML-191 cell line (AID 2202236; also: nearly all actives have a fitted effect of over 35% in size; also: potency is read from the fitted curve at half-maximal effect). The method, boiled down: as §1
Assay [11] can be described thus: BET inhibitor-based combinations targeting novel dependencies in MECOM-rearranged (r) AML: AML-194 cell line (AID 2202237; also: nearly all actives have a fitted effect of over 40% in size; also: potency is read from the fitted curve at half-maximal effect). The essentials: as §1

One may read the viability as a read-out of living cells in per cent, often relative to untreated cells.

Where “and” joins values, the source holds several entries; their conditions need not be identical. Identical values can stand only once. Results filed as inconclusive are left out. Unmarked numbers belong to inactive results. Calls of active or inactive are those of the source. Calls follow the shape of the dose curve; as a rule, active = well fitted curve in the direction sought with a large enough effect; inconclusive = small, poorly fitted or top-dose-only effect, or another doubt; inactive = no such curve, though single readings can be large; an effect the other way counts as inactive or inconclusive.

For `Nc1nc(F)nc2c1ncn2[C@@H]1O[C@H](CO)[C@@H](O)[C@@H]1O`, the activation in assay [1] was -5.02% and -9.07%. Also, the Potency result in [2], in assay [3] and in assay [4] was “inactive” throughout. For the same molecule, the Potency in assay [5] is 14.8 µM (active); in assay [6] it was 10.5 µM (active); in assay [7] it was 9.34 µM (active); in [8], 14.8 µM (active); in assay [9], 1.05 µM (active); in assay [10], 2.95 µM (active). Further, the Potency in [11] was 3.72 µM (active).
Turning to `COc1cccc(-c2cc(F)ccc2C2Cc3nc(N)nc(C)c3C(=O)N2)n1` (centres undefined), the activation in assay [1] is 2.86%. The Potency result in [2], in [3] and in assay [4] was “inactive” each time. Also, the Potency in assay [5] is 0.0742 µM (active); in [6], 0.0661 µM (active); in [7], 0.0417 µM (active); in assay [8], 0.132 µM (active); in [9] it was 0.105 µM (active); in assay [10], 0.0934 µM (active). In assay [11], the Potency was 0.0934 µM (active).
In the case of `CC(=O)c1cnc2ccc(-c3cc(Cl)c(O)c(Cl)c3)nc2c1NC1CCC(CN(C)C)CC1` (centres undefined), the Potency in assay [1] is 153 nM (active) and 195 nM (active); in [5], 0.0605 µM (active); in [6], 0.121 µM (active); in [7] it was 0.0171 µM (active); in assay [8], 0.0481 µM (active); in [10], 0.0481 µM (active). For the same molecule, in assay [11], the Potency was 0.0605 µM (active). The activity change, negative = inhibition in [2] is 21.4% [at 11.2 µM]; in [3] it was 24.3% [at 20.1 µM]; in [4], 9.88% [at 11.2 µM].
In the case of `CNC(=O)c1cccc(-c2ccc3c(N4CCOC[C@@H]4C)nc(N4CCOC[C@@H]4C)nc3n2)c1`, the activation in [1] is 20%. In addition, the Potency result in [2], in assay [3] and in assay [4] was “inactive” throughout. Also, the Potency is 0.59 µM (active) in assay [5], 0.263 µM (active) in assay [6], 0.372 µM (active) in [7] and 0.0661 µM (active) in assay [9].
Turning to `O=C(c1ccc(C(=O)N2CCC(N3CCCC3)CC2)c(Nc2ccccc2)c1)N1CCC(N2CCCC2)CC1`, the activation in assay [1] was 3.03% and -7.82%. Moreover, the Potency entry in assay [2], in assay [3], in assay [4], in assay [6], in assay [8] and in assay [9] was “inactive” each time. The Potency entry in [10] and in assay [11] was “inactive” in each case. Besides, the viability in assay [5] was 111%. The Potency in assay [7] is 9.34 µM (active).
`O=C(O)CCn1c2c(c3ccccc31)C[C@H](NS(=O)(=O)c1ccc(F)cc1)CC2`: the activation in assay [1] is 0.565% and -1.83% and 6.68%. Besides, the Potency entry in [2], in assay [3], in assay [4], in assay [6], in assay [7] and in assay [8] was “inactive” throughout. Further, the Potency result in [10] and in assay [11] was “inactive” throughout. For the same molecule, the viability in [5] was 105%.
Regarding `CC(C)(C)c1cc(C(=O)O)c(NC(=O)Nc2ccc3[nH]ncc3c2)s1`, in assay [1], the activation was 7.87% and -13.8%. The Potency result in assay [2], in assay [3], in assay [4], in [6], in [8] and in assay [9] was “inactive” in each case. Besides, the Potency entry in assay [10] and in assay [11] was “inactive” each time. The viability in [5] was 118%. In addition, the Potency in assay [7] is 18.6 µM (active).
As to `C[C@H]1CN(C[C@H](Cc2ccccc2)C(=O)NCC(=O)O)CC[C@@]1(C)c1cccc(O)c1`, in [1], the activation is 7.64%. The Potency result in [2], in assay [3], in assay [4], in assay [6], in assay [7] and in [8] was “inactive” in each case. The Potency result in [9], in assay [10] and in [11] was “inactive” in each case. The viability in assay [5] is 120%.
As to `CNC1CCC(N(Cc2cccc(-c3ccncc3)c2)C(=O)c2sc3c(F)ccc(F)c3c2Cl)CC1` (centres undefined), the activation in assay [1] was 21.5%. Further, the Potency result in assay [2], in assay [3] and in assay [4] was “inactive” throughout. The Potency in [5] is 26.3 µM (active); in [6] it was 16.6 µM (active); in assay [7] it was 16.6 µM (active); in [8] it was 20.9 µM (active); in assay [10] it was 20.9 µM (active); in assay [11] it was 23.5 µM (active).
In the case of `Fc1ccc2[nH]ccc2c1-c1nc(N2CCOCC2)c2sc(CN3CCN(CC4CC4)CC3)cc2n1`, the activation in assay [1] is 22%. The Potency entry in assay [2], in assay [3] and in assay [4] was “inactive” in each case. The Potency was 23.5 µM (active) in [5]; 11.8 µM (active) in assay [6]; 14.8 µM (active) in assay [7]; 18.6 µM (active) in assay [8]; 16.6 µM (active) in assay [9]; 10.5 µM (active) in assay [10]. Further, the Potency in assay [11] is 8.33 µM (active).
`Cc1cc(C(=O)N2CCN(c3cccc(Cl)c3)CC2)n(-c2ccccc2)n1`: in assay [1], the activation was -1.43%. The Potency entry in [2], in assay [3] and in assay [4] was “inactive” throughout. Moreover, the Potency is 9.34 µM (active) in [5]; 4.17 µM (active) in assay [6]; 3.72 µM (active) in assay [7]; 2.09 µM (active) in assay [10]; 2.63 µM (active) in assay [11].
For the molecule `O=C(c1ccc(NS(=O)(=O)c2cccc3cccnc23)cc1)N1CCN(CC2CC2)CC1`, the activation in [1] was -3.34%. Moreover, the Potency result in assay [2], in assay [3], in assay [4], in [6], in [7] and in assay [8] was “inactive” in each case. Besides, the Potency entry in assay [9], in [10] and in assay [11] was “inactive” each time. For the same molecule, the viability in assay [5] is 115%.
For the molecule `Clc1cccc(-n2nnnc2NCc2ccccc2Oc2ccccn2)c1Cl`, the activation in [1] is -7.52% and 10.5%. The Potency result in assay [2], in assay [3], in assay [4], in [6], in [7] and in assay [8] was “inactive” in each case. In addition, the Potency result in assay [9], in assay [10] and in [11] was “inactive” throughout. The viability in assay [5] is 103%.
Take `NCC1CCN(c2nccc(-c3ccc4ccccc4c3)n2)CC1`: the Potency is 23.9 µM (active) in [1]; 16.6 µM (active) in assay [5]; 4.68 µM (active) in [6]; 4.17 µM (active) in [7]; 8.33 µM (active) in assay [8]; 2.95 µM (active) in assay [9]. The Potency in assay [10] is 2.63 µM (active); in assay [11], 2.95 µM (active). The Potency result in [2], in [3] and in assay [4] was “inactive” each time.
Turning to `Cc1cc(-c2ncc(CC(=O)Nc3ccc(-c4cnccn4)cn3)cc2C)ccn1`, the activation in [1] is -9.46% and -6.68%. In addition, the Potency result in assay [2], in assay [3] and in assay [4] was “inactive” each time. The Potency in [5] is 11.8 µM (active); in assay [6] it was 8.33 µM (active); in assay [7], 8.33 µM (active); in assay [9], 26.3 µM (active).

For the origin of these results see PubChem BioAssay (NCATS).
